Data on 95 compounds can be found in PubChem BioAssay AID1063 (University of Pittsburgh Molecular Library Screening Center, 2008).

In general, inhibition refers to the drop in the measured response relative to a control, in per cent.

Molecules are shown by their SMILES. In all, about 200,000 compounds went through this assay and about 18,000 (9%) were called active. Shown is part of a subset that was picked to be rich in actives. Unmarked numbers belong to inactive results. No stated cut-off is given here; in the data, active means inhibition above about 50%; inactive means the rest.

The nature of this experiment: antileishmanial activity against promastigotes – primary screen (AID 1063).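 Further: promastigotes grown with compound for 44 hours at 28 °C.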 The conditions noted are these: Leishmania major promastigotes, resazurin fluorescence viability; at 10 µM; stronger effect = higher value. (In general: Alamar Blue is a resazurin reagent that responds to reducing activity.)
Take `CCCc1nnc(SCC(=O)N2C(C)CCCC2C)n1CC` (stereo not given): the inhibition was -8.2%.
Take `COc1ccc(-c2csc3ncnc(Oc4ccc5c(C)cc(=O)oc5c4)c23)cc1`: the inhibition is 16.6%.
On to `COC(=O)c1ccc(NC(=O)c2ccco2)cc1`, for which the inhibition was -5.73%.
As to `O=C(CCSc1ccccc1)N1CCN(c2ccccc2F)CC1`, the inhibition was -5.13%.
As for `CCOc1ccc(C(C)=O)cc1CSc1nnc(-c2ccncc2)n1CCOC`, the inhibition is 2.51%.
In the case of `c1ccc(CC2CCN(c3nc4ccccc4n4cnnc34)CC2)cc1`, the inhibition is 64.6% (active).
Take `CCC(C)(C)NC(=O)CN(C(=O)C(=O)Nc1ccc2c(c1)OCCO2)C(C)(C)CC`: the inhibition is 9.2%.
`COCCNc1cc(NCCOC)c([N+](=O)[O-])cc1[N+](=O)[O-]`: the inhibition is 32.9%.
In the case of `Cc1ccnc(NC(=O)CCC(=O)N(CC(=O)NCc2ccccc2)Cc2ccco2)c1` it was -5.25%; in that of `CCn1cc(CNC(=O)c2cc([N+](=O)[O-])c(C)c([N+](=O)[O-])c2)cn1`, 18.8%.
Take `Cc1ccc(-c2noc(CCC(N)=O)n2)cc1`: the inhibition is -4.98%.
On to `CC(=O)NCC(=O)N1CCCC(C(=O)c2ccc3c4c(cccc24)CC3)C1` (stereo not given), for which the inhibition is 1.15%.
For `Cc1cc(N2CCN(C)CC2)nc2ccc(NC(=S)N3CCOCC3)cc12`, the inhibition is 6.8%.
As for `O=C(Nc1ccccc1)O/N=C1\CCCCC1c1ccc([N+](=O)[O-])cc1[N+](=O)[O-]` (stereo not given), the inhibition is 99.6% (active).
`C=CCNC(=O)COC(=O)CNC(=O)c1cc(Cl)cc([N+](=O)[O-])c1`: the inhibition was 7.34%.
In the case of `CCCOc1ccc(Cn2ccnc2)cc1[N+](=O)[O-]`, the inhibition is 85.9% (active).
On to `COc1cc(NC(=O)CSc2nnc3ccc(-c4ccncc4)nn23)cc(OC)c1`, for which the inhibition is -2.79%.
In the case of `CCC(c1nnnn1C1CCCC1)N(Cc1cccs1)Cc1cc2cccc(C)c2[nH]c1=O` (stereo not given), the inhibition is 30.1%.
With `COc1cc(COCC(O)CN2CCN(Cc3ccc4c(c3)OCO4)CC2)cc(OC)c1OC` (stereo not given), the inhibition is 2.04%.
On to `CCCCc1nnc(NC(=O)CSc2nc(N)cc(=O)[nH]2)s1`, for which the inhibition is 1.7%.
Consider `O=c1[nH]n(-c2cccc(Cl)c2)c2ncccc12`, for which the inhibition was -7.31%.
On to `N#Cc1cccc(NC(=O)CCC2CCCC2)c1`, for which the inhibition is 5.79%.
Take `CC(C)Cn1c(N)c(C(=O)NCc2cccs2)c2nc3ccccc3nc21`: the inhibition is 40.8%.
Consider `CN1CCNC(=O)C1CC(=O)NCCC1=CCCCC1` (stereo not given), for which the inhibition is 4.58%.
The same measure for `C=CCN(c1ccc(C(=O)Nc2cc(C)cc(C)c2)cc1)S(C)(=O)=O`: 76% (active); for `CCCNC(=O)c1ccccc1NC(=O)CSCc1ccc(OC)cc1`: 9.43%; for `CN1CCN(C(=O)CCc2ncc(C(F)(F)F)cc2Cl)CC1`: -6.47%.
In the case of `O=S(=O)(/N=C(/Nc1ccccc1)c1ccccc1)c1cccs1` it was 1.04%; in that of `COc1ccccc1C(=O)Nc1ccc(NC(=O)c2ccco2)c(C)c1`, 3.48%.
For the compound `COc1ccc(Br)cc1/C=N/NC(=O)c1cccc(S(=O)(=O)N2CCOCC2)c1`, the inhibition was 14.1%.
In the case of `COc1ccc(NS(=O)(=O)c2ccc(O)c(C(=O)OCC(=O)NC3CCCCC3)c2)cc1` it was -3.84%.
The same measure for `C=CCn1c(N)c(C(=O)OCC(C)C)c2nc3ccccc3nc21`: 61% (active); for `CC(C)(C)c1cnnn1-c1ccc([N+](=O)[O-])cc1`: -0.24%.
Consider `CCOc1ccccc1-n1c(SCC(=O)NCc2ccco2)nnc1-c1ccncc1`, for which the inhibition is 67.1% (active).
In the case of `COc1cc2nc(CN(C)Cc3ccc(F)cc3)[nH]c(=O)c2cc1OC` it was 9.19%; in that of `CNC(=O)NC(=O)C(C)N1CCN(C/C=C/c2ccccc2)CC1` (stereo not given), 9.45%.
In the case of `Cc1ccc(-c2csc(NC(=O)c3cccs3)n2)cc1`, the inhibition was 3.66%.
On to `NS(=O)(=O)c1ccc(NC(=O)COC(=O)c2ccc(Cl)nc2)cc1`, for which the inhibition is -7.52%.
In the case of `CC(=O)Nc1ccc(S(=O)(=O)Nc2nccc(/C=C/c3ccccc3F)n2)cc1` it was -6.64%; in that of `O=C(NC(Cc1c[nH]c2ccccc12)C(=O)N/N=C/c1ccc(Br)cc1)c1cccs1` (stereo not given), 65.6% (active).
Turning to `O=C(O)/C=C/c1ccc(S(=O)(=O)N2CCCCCC2)cc1`, the inhibition was -3.02%.
With `COc1cccc2sc(Nc3nc(C)c(C(C)=O)s3)nc12`, the inhibition is 98.4% (active).
Turning to `Cc1ccc2nc(-c3cccnc3)c(NC3CCCC3)n2c1`, the inhibition is 63.7% (active).
As to `CCN(CC)S(=O)(=O)c1ccc(NC(=O)c2cccnc2Cl)c(NC(=O)c2cccnc2Cl)c1`, the inhibition is -1.01%.
In the case of `COc1ccc2c(c1)C=CC1(O2)N(CCO)c2ccccc2C1(C)C` (stereo not given) it was 99.2% (active); in that of `Cc1nc2c(-c3ccc(F)cc3)c(C)nn2c(C)c1CCC(=O)NCc1ccco1`, -2.49%.
On to `CN(C)c1nc(N)nc(Cn2nnc(-c3ccc(C(F)(F)F)cc3)n2)n1`, for which the inhibition was -9.02%.
In the case of `COc1ccc(C2C(C(=O)Nc3ccccc3OC)=C(C)Nc3nnnn32)c(OC)c1` (stereo not given) it was 15.1%; in that of `CCOC(=O)C(NC(C)=O)C(=O)Nc1ccc(OC)cc1` (stereo not given), -2%.
With `COc1ccc(-c2ccc(CCC(=O)O)n2NC(=O)c2ccc(C(C)(C)C)cc2)cc1`, the inhibition is -4.23%.
For the compound `COC(=O)Cc1csc(/N=C/c2c(O)n(-c3cccc(C(F)(F)F)c3)c(=O)c3ccccc23)n1`, the inhibition was -6.16%.
Regarding `COc1cccc(CN(C)CC(=O)NCc2ccccc2Cl)c1OC`, the inhibition is 2.93%.
In the case of `CC(C)c1nccn1S(=O)(=O)c1cc([N+](=O)[O-])ccc1Cl` it was 25.1%; in that of `COc1ccc(-c2nnc3ccc(SCc4ccccc4)nn23)cc1`, -3.51%; in that of `Cc1ccc(/C=C(\C#N)C(=O)Nc2cccc3ncccc23)o1`, 55.2% (active).
As for `CN(C)CCNC(CC(=O)Nc1ccc(Cl)c(Cl)c1)C(=O)O` (stereo not given), the inhibition is -6.23%.
Take `Cn1c(SCC(=O)Nc2ccc(Br)cc2F)nnc1-c1ccco1`: the inhibition is -5.27%.
In the case of `CN1CCN(/N=C/c2ccc(-c3ccc([N+](=O)[O-])cc3)o2)CC1`, the inhibition was -3.39%.
Regarding `COc1ccc(/C=N/NC(=O)c2ccc(Cl)cc2)cc1COC(C)=O`, the inhibition is -8.12%.
In the case of `CCCCCNC(=O)c1cccnc1SCC(=O)Nc1ccccc1OC`, the inhibition was 54% (active).
For `CCn1c(=S)[nH]c2sc3c(c2c1=O)CCCCC3`, the inhibition was -4.76%.
`Oc1ccc(Br)cc1C=Nc1ccc2[nH]ncc2c1`: the inhibition is -4.98%.
As for `O=C(Cn1ncc(N2CCCC2)c(Br)c1=O)c1ccc(Cl)cc1`, the inhibition was 1.31%.
With `NS(=O)(=O)c1cccc(NC(=O)CN2CCCc3ccccc32)c1`, the inhibition was -1.56%.
Turning to `O=C(Nc1cccc(Cl)c1N1CCOCC1)c1ccc2c(c1)OCCO2`, the inhibition was 11.1%.
In the case of `Cn1cc(Cl)c(C(=O)NNC(=S)Nc2cccc(Cl)c2)n1`, the inhibition was -7.35%.
In the case of `Cn1nc(-c2ccc(N3CCOCC3)c(NC(=O)c3ccccc3)c2)c2ccccc2c1=O` it was 77% (active); in that of `CCc1[nH]nc(C(=O)N2CCCC(CNS(=O)(=O)c3cccs3)C2)c1C` (stereo not given), -4.31%; in that of `COc1ccc(-c2csc(NC(=O)c3ccc(N4C(=O)CCC4=O)cc3)n2)cc1OC`, 6.8%.
On to `CCO[C@H]1OC(C(=O)N2CCN(Cc3ccccc3)CC2)=C[C@@H](c2cn(C(C)=O)c3ccccc23)[C@@H]1CCCO`, for which the inhibition is 71.4% (active).
`CN(C)c1cc[n+](Cc2ccccc2)cc1`: the inhibition is -2.95%.
Take `COc1ccc(/C=N/Nc2nc3ccccc3c(=O)[nH]2)cc1`: the inhibition was 36.7%.
Consider `COc1ccc(-n2c(C)nc3c(cnn3-c3ccccc3)c2=O)cc1`, for which the inhibition is -7.18%.
Consider `N#CCSc1nc2ccccc2c(=O)n1-c1ccccc1`, for which the inhibition is 4.35%.
As for `N#CC1=C(N)Oc2[nH]c(=S)[nH]c(=O)c2C12C(=O)Nc1ccccc12` (stereo not given), the inhibition is -9.87%.
Regarding `Cc1cc(C)nc(NNC2=CC(=O)CC(C)(C)C2)n1`, the inhibition is -7.56%.
For the compound `O=C(Cc1c[nH]c2ccccc12)OCCOC(=O)Cc1c[nH]c2ccccc12`, the inhibition was 94.7% (active).
Take `CCOC(=O)c1cnn(Cc2ccccc2Cl)c1N`: the inhibition is 0.00878%.
Consider `O=C(ON=C1CCN(S(=O)(=O)c2ccccc2)CC1)c1ccc(Cl)cc1`, for which the inhibition is -6.64%.
The same measure for `Cc1ccc(S(=O)(=O)Cn2nnnc2CN2CCN(Cc3ccc4c(c3)OCO4)CC2)cc1`: 93.4% (active); for `COc1ccccc1/C=C/CN1CCC(CO)(Cc2ccccc2)CC1`: 32.1%.
Turning to `COC(C(=O)NCc1ccccc1C)c1ccccc1` (stereo not given), the inhibition was -3.9%.
On to `N=c1c2c3c(sc2ncn1N)CCCC3`, for which the inhibition was -4.1%.
For `CSc1ccc(CN(C)CC(=O)NCc2ccc(F)cc2)cc1`, the inhibition was -5.11%.
Take `COc1ccc(CCNC(=O)CC2SC(=Nc3cc(C)cc(C)c3)NC2=O)cc1OC` (stereo not given): the inhibition is 1.72%.
Take `O=C(NCc1ccccc1Cl)C1CCN(S(=O)(=O)N2CCOCC2)CC1`: the inhibition was -5.43%.
`CCN(CC(=O)NC1CCS(=O)(=O)C1)S(=O)(=O)c1ccccc1` (stereo not given): the inhibition was 47.9%.
For the compound `CCOC(=O)c1sc(=S)n2c1[nH]c(=O)c1ccc(C(=O)OC)cc12`, the inhibition is -7.11%.
With `O=C1c2oc3ccc(Br)cc3c(=O)c2C(c2cccc(F)c2)N1CCO` (stereo not given), the inhibition was -1.54%.
In the case of `C/C(=N\NC(=O)C(N)=O)c1ccc2c(c1)OCCO2`, the inhibition is -3.07%.
Turning to `CN(C)c1ccc(/C=C2\NC(=S)N(Cc3ccccc3)C2=O)cc1`, the inhibition was 96.8% (active).
As for `CC1CCN(C(=S)c2cccc([N+](=O)[O-])c2)CC1`, the inhibition is -0.83%.
Take `Cc1ccc(C(=O)N/C(=C\c2ccco2)C(=O)N2CCSCC2)cc1C`: the inhibition is 10.4%.
Take `O=C(c1cn(-c2ccccc2)nc1-c1cccnc1)N1CCCCC1`: the inhibition is -1.11%.
The same measure for `O=C(/C=C/c1ccc(Cl)cc1Cl)c1cccnc1`: 100% (active).
